In PubChem BioAssay (EPA / NIEHS):
Active and inactive are the calls of the source. How the source made its calls: active means hit-call score of the fitted dose curve at least 0.9, where 1 is the maximum; inactive means score below 0.9.

Experiment: CCTE_Harrill_HTTr_Viability_MCF7: CCTE's 6-hour Cell Viability Assessment for the High-Throughput Transcriptomics (HTTr) Platform, in MCF-7 cells cultured in DMEM + 10% fetal bovine serum, Harrill Lab (AID 2284010)
Procedure, shortened: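 Membrane integrity was scored by high-content imaging of propidium iodide dye exclusion after a 6 h exposure across an eight-point dilution series. Data were fitted bidirectionally relative to DMSO as negative control and baseline.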

SMILES | outcome | AC50
C#CC1(O)CC[C@H]2[C@@H]3CCC4=CCCC[C@@H]4[C@H]3CC[C@@]21C (stereo partly drawn) | inactive | 
CC1(C)O[C@@H]2C[C@H]3[C@@H]4C[C@H](F)C5=CC(=O)C=C[C@]5(C)[C@@]4(F)[C@@H](O)C[C@]3(C)[C@]2(C(=O)CO)O1 | inactive | 
CC(=O)NS(=O)(=O)c1ccc(N)cc1 | inactive | 
Cc1cccc(N(C)C(=S)Oc2ccc3ccccc3c2)c1 | inactive | 
O=C1C=CC(=O)O1 | inactive | 
O=C(Nc1ccccc1)c1ccccc1O | inactive | 
C=C1C2CCC(C2)C1(C)C (stereo not drawn) | inactive | 
O=C1CCCCCCCCCCC(=O)OCCO1 | inactive | 
CC1(C)[C@H]2CC[C@]1(C)C(=O)C2 | inactive | 
CC(=O)OC(C)C | inactive | 
CCCCCCCCCCCCCCCC[n+]1ccccc1 |  | 77.1 µM (active)
O=Cc1ccc(CO)o1 | inactive | 
Cc1c(C)c([N+](=O)[O-])c(C(C)(C)C)c([N+](=O)[O-])c1C | inactive | 
COc1ccc(-c2coc3cc(O)ccc3c2=O)cc1 | inactive | 
C[C@]12C=CC(=O)C=C1CC[C@@H]1[C@@H]2[C@@H](O)C[C@@]2(C)[C@H]1CC[C@]2(O)C(=O)CO | inactive | 
O=C(O)c1ccccc1Nc1cccc(C(F)(F)F)c1 | inactive | 
CCCOC(=O)CCCCC(=O)OCCC | inactive | 

SMILES | outcome | AC50
CCCNC(=O)NS(=O)(=O)c1ccc(Cl)cc1 | inactive | 
Nc1ccc(N=Nc2ccccc2)c(N)n1 | inactive | 
c1c[nH]cn1 | inactive | 
CCCCOCCOC(=O)COc1nc(Cl)c(Cl)cc1Cl | inactive | 
CCCCCCCCCCCCCCCC(=O)OCC | inactive | 
CCCCCC/C=C\CCCCCCCC(=O)O | inactive | 
CCN(Cc1cccc(S(=O)(=O)O)c1)c1ccc(C(=C2C=CC(=[N+](CC)Cc3cccc(S(=O)(=O)[O-])c3)C=C2)c2ccccc2)cc1 | inactive | 
C=CC(=O)NC(C)(C)CS(=O)(=O)O | inactive | 
CCC(=O)Oc1ccc(/C(CC)=C(\CC)c2ccc(OC(=O)CC)cc2)cc1 | inactive | 
Cc1ccc(C(C)(C)C)cc1 | inactive | 
O=c1c2ccccc2oc2ccccc12 | inactive | 
c1ccc(-c2ccccn2)nc1 | inactive | 
O=C(/C=C/C=C/c1ccc2c(c1)OCO2)N1CCCCC1 | inactive | 
CCCCC(CC)COC(=O)c1ccccc1 (stereo not drawn) | inactive | 
c1ccc2c(c1)ccc1cc3c(ccc4ccccc43)cc12 | inactive | 
Cn1c([N+](=O)[O-])cnc1COC(N)=O | inactive | 
